According to PubChem BioAssay (NCI):
About 83,000 compounds went through this panel and 20% of them were active in at least one assay; those are over-represented in the sample as a whole.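 For each line, cells grew in 96-well plates with the test compound present at a single concentration for 48 hours.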 Active and inactive are the calls of the source. How the source made its calls: active means growth percent below 10; inactive means the rest.

Columns and labels:
Test in all cases: NCI-60 one-dose screen, 48 h (100 = growth as untreated, 0 = no growth, -100 = all killed)
SK-MEL-2 melanoma = conditions: 10 µM unless noted
SN12C renal = conditions: 10 µM unless noted
UO-31 renal = conditions: 10 µM unless noted
TK-10 renal = conditions: 10 µM unless noted
ACHN renal = conditions: 10 µM unless noted
CAKI-1 renal = conditions: 10 µM unless noted
A498 renal = conditions: 10 µM unless noted
CCRF-CEM leukemia = conditions: 10 µM unless noted
MOLT-4 leukemia = conditions: 10 µM unless noted
SR leukemia = conditions: 10 µM unless noted
RPMI-8226 leukemia = conditions: 10 µM unless noted
OVCAR-8 ovarian = conditions: 10 µM unless noted
OVCAR-5 ovarian = conditions: 10 µM unless noted
OVCAR-4 ovarian = conditions: 10 µM unless noted
SK-OV-3 ovarian = conditions: 10 µM unless noted
IGROV1 ovarian = conditions: 10 µM unless noted
OVCAR-3 ovarian = conditions: 10 µM unless noted
HS 578T breast = conditions: 10 µM
EKVX NSCLC = conditions: 10 µM unless noted
NCI/ADR-RES ovarian = conditions: 10 µM unless noted

Measured: growth

CNCCCNc1ccnc2cc(Cl)ccc12
active: SK-MEL-2 melanoma -64.5% | SN12C renal 2.75% | UO-31 renal -34.4% | TK-10 renal -11.4% | ACHN renal -31.6% | CAKI-1 renal -29.7% | A498 renal -78.2% | CCRF-CEM leukemia -17.1% | MOLT-4 leukemia 2.58% | SR leukemia 3.67% | RPMI-8226 leukemia -12.3% | OVCAR-8 ovarian 1.62% | OVCAR-4 ovarian -21.3% | SK-OV-3 ovarian 5.19% | IGROV1 ovarian -21.7% | OVCAR-3 ovarian -31.2% | HS 578T breast -3.8%
inactive: OVCAR-5 ovarian 13.1%

CCN(CC)CCCCCCCNc1cc(OC)cc2c(C)ccnc12
inactive: SK-MEL-2 melanoma 109% | EKVX NSCLC 86.7% | UO-31 renal 38.2% | TK-10 renal 110% | ACHN renal 87.7% | A498 renal 63.2% | CCRF-CEM leukemia 83.7% | MOLT-4 leukemia 72% | SR leukemia 73.2% | RPMI-8226 leukemia 68.9% | OVCAR-8 ovarian 67.2% | OVCAR-5 ovarian 97.5% | OVCAR-4 ovarian 21.1% | SK-OV-3 ovarian 94.9% | IGROV1 ovarian 52.6% | OVCAR-3 ovarian 20.6% | HS 578T breast 72.4% | NCI/ADR-RES ovarian 78.6%

O=C(C=P(c1ccccc1)(c1ccccc1)c1ccccc1)CCl
active: SK-MEL-2 melanoma -47.4% | SN12C renal -19.3% | UO-31 renal -95.4% | TK-10 renal -46.2% | ACHN renal -85.7% | CAKI-1 renal -74.9% | A498 renal -35.8% | CCRF-CEM leukemia -3.6% | MOLT-4 leukemia -35.8% | SR leukemia 3.51% | RPMI-8226 leukemia -19.2% | OVCAR-8 ovarian -37.1% | OVCAR-5 ovarian 1.7% | OVCAR-4 ovarian -37.3% | IGROV1 ovarian -69.5% | OVCAR-3 ovarian -85.1% | NCI/ADR-RES ovarian -27%
inactive: SK-OV-3 ovarian 24.6% | HS 578T breast 18.6%

C#CC[C@@H]1C[C@]2(C)[C@H]3CC=C4[C@H]5[C@@H](C)[C@H](C)CC[C@]5(C(=O)NCCCCCCCCN)CC[C@@]4(C)[C@]3(C)CC[C@H]2C(C)(C)[C@H]1OC(C)=O
active: CAKI-1 renal -69.7% | CCRF-CEM leukemia -34.6% | MOLT-4 leukemia -19.8% | SR leukemia 3.43% | RPMI-8226 leukemia -45.8% | OVCAR-8 ovarian -33.6% | OVCAR-4 ovarian -0.477% | OVCAR-3 ovarian -91.5%
inactive: SK-MEL-2 melanoma 104% | EKVX NSCLC 95% | UO-31 renal 67.2% | TK-10 renal 80.5% | ACHN renal 85.8% | A498 renal 94.5% | OVCAR-5 ovarian 108% | SK-OV-3 ovarian 116% | IGROV1 ovarian 50.9% | HS 578T breast 101% | NCI/ADR-RES ovarian 65.9%

CCOC(=O)Nc1ccc2nc(-c3cscn3)[nH]c2c1
inactive: SK-MEL-2 melanoma 32.4% | SN12C renal 51.1% | UO-31 renal 50.9% | TK-10 renal 63.2% | ACHN renal 73.9% | CAKI-1 renal 39.3% | A498 renal 41.8% | CCRF-CEM leukemia 70.8% | MOLT-4 leukemia 49.9% | SR leukemia 23.3% | RPMI-8226 leukemia 43.1% | OVCAR-8 ovarian 57.8% | OVCAR-5 ovarian 85.9% | OVCAR-4 ovarian 89.7% | SK-OV-3 ovarian 56.5% | IGROV1 ovarian 42.6% | OVCAR-3 ovarian 22.8% | HS 578T breast 64.7%

CCOC(=O)c1c(NC(=O)c2ccccc2)sc2c(O)c(CN(CC)CC)ccc12
active: SK-MEL-2 melanoma 7.87% | CAKI-1 renal 1.51% | A498 renal -22.7% | CCRF-CEM leukemia 5.79% | SR leukemia 9.72% | OVCAR-8 ovarian 2.1% | SK-OV-3 ovarian -14.8% | OVCAR-3 ovarian -61.6%
inactive: SN12C renal 24.3% | UO-31 renal 37.5% | TK-10 renal 19.8% | ACHN renal 29.5% | MOLT-4 leukemia 14% | RPMI-8226 leukemia 18.2% | OVCAR-5 ovarian 48.6% | OVCAR-4 ovarian 42.8% | IGROV1 ovarian 22.4% | HS 578T breast 26.9%

Cc1ccc(CSCc2ccc(C(=O)NC3CC3)o2)cc1
inactive: SK-MEL-2 melanoma 75.6% | SN12C renal 83.2% | UO-31 renal 74.7% | TK-10 renal 90.6% | ACHN renal 63.1% | CAKI-1 renal 64.5% | A498 renal 53.3% | CCRF-CEM leukemia 62.1% | MOLT-4 leukemia 62.6% | SR leukemia 18.2% | RPMI-8226 leukemia 52.1% | OVCAR-8 ovarian 72% | OVCAR-5 ovarian 76.3% | OVCAR-4 ovarian 69.1% | SK-OV-3 ovarian 108% | IGROV1 ovarian 89.2% | OVCAR-3 ovarian 74.6% | HS 578T breast 92.2% | NCI/ADR-RES ovarian 64.3%

Cc1cc(NC(=O)C2c3ccccc3C(=O)N(CC(C)C)C2c2cccs2)no1 (configuration not stated)
inactive: SK-MEL-2 melanoma 50.7% | A498 renal 113% | MOLT-4 leukemia 16.7% | OVCAR-5 ovarian 31.5% | SK-OV-3 ovarian 94.7% | IGROV1 ovarian 16.2% | HS 578T breast 67.7%
active: SN12C renal -30.9% | UO-31 renal -89.7% | TK-10 renal -5.69% | ACHN renal 0.299% | CAKI-1 renal -40.1% | CCRF-CEM leukemia -13% | SR leukemia 7.23% | RPMI-8226 leukemia 3.73% | OVCAR-8 ovarian 3.68% | OVCAR-4 ovarian -8.84% | OVCAR-3 ovarian -53.6%

CC(C)N=C1CCCC1C(=S)SSC(=S)C1CCCC1=NC(C)C (configuration not stated)
inactive: SK-MEL-2 melanoma 94.7% | SN12C renal 58.1% | UO-31 renal 54.3% | TK-10 renal 109% | ACHN renal 68.4% | CAKI-1 renal 39.3% | A498 renal 83.4% | CCRF-CEM leukemia 22.9% | MOLT-4 leukemia 61.2% | SR leukemia 47.7% | RPMI-8226 leukemia 59.5% | OVCAR-8 ovarian 61.7% | OVCAR-5 ovarian 93.9% | OVCAR-4 ovarian 53.8% | SK-OV-3 ovarian 110% | IGROV1 ovarian 52.8% | OVCAR-3 ovarian 44.8% | HS 578T breast 75.9%

CC(CN1CCN(CCOCCO)CC1)CN1c2ccccc2Sc2ccc(Cl)cc21 (configuration not stated)
active: SR leukemia -2.53%
inactive: SK-MEL-2 melanoma 80.7% | SN12C renal 69.9% | UO-31 renal 50.1% | TK-10 renal 74.4% | ACHN renal 69.4% | CAKI-1 renal 69.4% | A498 renal 43.9% | CCRF-CEM leukemia 63.2% | MOLT-4 leukemia 28.5% | RPMI-8226 leukemia 60% | OVCAR-8 ovarian 97.2% | OVCAR-5 ovarian 71.7% | OVCAR-4 ovarian 75.7% | SK-OV-3 ovarian 90.4% | IGROV1 ovarian 60.1% | OVCAR-3 ovarian 67% | HS 578T breast 60.6% | NCI/ADR-RES ovarian 68.7%

O=C(Nc1ccc(Br)cc1)Nc1ccccc1Cl
inactive: SK-MEL-2 melanoma 92% | SN12C renal 84.7% | UO-31 renal 58.9% | TK-10 renal 125% | ACHN renal 84.4% | CAKI-1 renal 55.2% | A498 renal 86.9% | CCRF-CEM leukemia 94.8% | MOLT-4 leukemia 63.9% | SR leukemia 84.9% | RPMI-8226 leukemia 50% | OVCAR-8 ovarian 79.8% | OVCAR-5 ovarian 90.1% | OVCAR-4 ovarian 75.1% | SK-OV-3 ovarian 84.6% | IGROV1 ovarian 63.9% | OVCAR-3 ovarian 88.1% | HS 578T breast 99.7% | NCI/ADR-RES ovarian 80%

COc1cc(C2=NOC(c3cc(OC)c(OC)c(OC)c3)C2)ccc1OCCCCOc1cc2c(cc1OC)C(=O)N1CCC[C@H]1C=N2 (some centres not stated)
inactive: SK-OV-3 ovarian 10.4% | NCI/ADR-RES ovarian 18.4%
active: SK-MEL-2 melanoma 1.46% | EKVX NSCLC -39.6% | UO-31 renal 7.06% | TK-10 renal -22.4% | ACHN renal 5.06% | CAKI-1 renal 5.08% | A498 renal -58.7% | CCRF-CEM leukemia -37.5% | MOLT-4 leukemia 2.1% | SR leukemia -24.8% | RPMI-8226 leukemia -27.3% | OVCAR-8 ovarian 6.96% | OVCAR-5 ovarian 9.04% | OVCAR-4 ovarian -35.6% | IGROV1 ovarian -3.57% | OVCAR-3 ovarian -34.1% | HS 578T breast -10.4%

CCC1CCc2nc3sc(C(=O)Nc4cccc(F)c4)c(N)c3cc2C1 (configuration not stated)
inactive: SK-MEL-2 melanoma 63.3% | SN12C renal 94.4% | UO-31 renal 67.2% | TK-10 renal 77% | ACHN renal 67.9% | CAKI-1 renal 57.9% | A498 renal 50.5% | CCRF-CEM leukemia 47.9% | MOLT-4 leukemia 37.5% | SR leukemia 12.5% | RPMI-8226 leukemia 44.9% | OVCAR-8 ovarian 86.6% | OVCAR-5 ovarian 90.5% | OVCAR-4 ovarian 99.2% | SK-OV-3 ovarian 83.1% | IGROV1 ovarian 89.2% | HS 578T breast 79.5% | NCI/ADR-RES ovarian 61.8%

CCCCCCCCCCC(C(O)c1ccccc1)N1CCCCC1 (configuration not stated)
active: UO-31 renal -1.17% | CAKI-1 renal -21.1% | CCRF-CEM leukemia 0.764% | MOLT-4 leukemia 6.36% | SR leukemia 0.484% | RPMI-8226 leukemia -50.3% | IGROV1 ovarian 2.8%
inactive: SK-MEL-2 melanoma 53.8% | SN12C renal 43.2% | TK-10 renal 76.8% | ACHN renal 42.1% | A498 renal 75.1% | OVCAR-8 ovarian 62.8% | OVCAR-5 ovarian 47.4% | OVCAR-4 ovarian 41% | SK-OV-3 ovarian 36.1% | HS 578T breast 18.3% | NCI/ADR-RES ovarian 49.8%

CO[C@@]12[C@@H]3NC3CN1C1=C(C(=O)C(N)=C(C)C1=O)[C@@H]2COC(N)=O (some centres not stated)
active: SK-MEL-2 melanoma -11.2% | UO-31 renal 5.54% | TK-10 renal 9.47% | ACHN renal -10.3% | A498 renal -82.9% | SK-OV-3 ovarian 5.63%
inactive: SN12C renal 24.6% | CAKI-1 renal 14.9% | CCRF-CEM leukemia 27.1% | OVCAR-8 ovarian 15.8% | OVCAR-5 ovarian 45.7% | IGROV1 ovarian 33.1% | HS 578T breast 70.9% | NCI/ADR-RES ovarian 51.4%

CC(C)N1CCN(c2ccncc2S(=O)(=O)N2CCN(C)CC2)CC1
inactive: SK-MEL-2 melanoma 107% | SN12C renal 98.4% | UO-31 renal 87.3% | TK-10 renal 101% | ACHN renal 101% | CAKI-1 renal 98.5% | A498 renal 107% | CCRF-CEM leukemia 98.4% | MOLT-4 leukemia 104% | SR leukemia 93.5% | RPMI-8226 leukemia 102% | OVCAR-5 ovarian 96.9% | OVCAR-4 ovarian 96.1% | SK-OV-3 ovarian 103% | IGROV1 ovarian 119% | OVCAR-3 ovarian 110% | HS 578T breast 105%

O=C(c1ccccc1)N(CCCCl)C(=O)N(CCCCl)C(=O)c1ccccc1
inactive: SK-MEL-2 melanoma 103% | SN12C renal 94.6% | UO-31 renal 73.4% | TK-10 renal 96.8% | ACHN renal 90.9% | CAKI-1 renal 74.9% | A498 renal 79.5% | CCRF-CEM leukemia 99.7% | MOLT-4 leukemia 84.4% | SR leukemia 101% | RPMI-8226 leukemia 88.1% | OVCAR-8 ovarian 97.2% | OVCAR-5 ovarian 87% | SK-OV-3 ovarian 84.5% | IGROV1 ovarian 90.7% | OVCAR-3 ovarian 93.7% | HS 578T breast 93.9% | NCI/ADR-RES ovarian 91.1%
